Experimental data: PubChem BioAssay (Tox21)
The source made the active and inactive calls. The call rests on the fitted dose curve; in most records, active means well fitted curve in the direction sought with a large enough effect in the repeat runs; inconclusive means weak or mixed curves; inactive means flat fitted curve, though single readings scatter.

Assay: qHTS assay to test for compound auto fluorescence at 590 nm (red) in HEK293 cells (AID 720679)
Conditions: red autofluorescence 540/590 nm; series mostly up to 91.3 µM; fluorescence, % of fluorescent control: at the top concentration
Description: National Center for Advancing Translational Sciences [NCATS]
NIH Chemical Genomics Center [NCGC]
U.S. Environmental Protection Agency [EPA]
National Institutes of Environmental Health Sciences [NIEHS]
National Toxicology Program [NTP]
U.S. Food and Drug Administration [FDA]
Compound auto fluorescence often interferes with screening of the compound library against various biological targets and signaling pathways. Some of these compounds may have fluorophoric properties. Such properties may interfere with the assay outputs resulting in false positives and/or negatives. To decrease such complications and ensure the compound activities are relevant in terms of biological response, the Tox21 10K compound library was screened for auto fluorescence.
From the fluorophores used as reporter signals in our screening assays, the auto fluorescence equivalencies of compounds against three fluorophores have been evaluated: Triamterene, Fluorescein and Rose Bengal sodium for blue, green and red fluorescence, respectively. The fluorescence intensities were measured using Excitation/Emission wavelengths at 405/460nm, 485/535nm and 540/590nm for blue, green and red labels, respectively. This assay includes the red fluorescence data.
Tox21 Assay Protocol Summary:
2,000 HEK293 cells in 5 uL of culture medium containing 10% dialyzed FBS per well were dispensed into black wall/clear bottom 1536-well plates using a Multidrop Combi Dispenser (Thermo Scientific). The assay plates were incubated for 4-5 hr at 37C to allow cell attachment to the well bottom, followed by the transfer of 23 nL compound or DMSO vehicle by a pintool work station (Kalypsys, San Diego, CA). After the assay plates were incubated overnight at 37C and 5% CO2, fluorescence intensities in the assay plates were measured by an Envision (PerkinElmer, Shelton, CT) plate reader using three labels for measuring blue, green and red fluorescence at […] 460, 535 and 590nm respectively.
On the % scale 0 is the no-effect control and ±100 the full control effect.

SMILES | outcome | fluorescence, % of fluorescent control
ClC(Cl)Cl | inactive | 
CC(C)(CO)[C@@H](O)C(=O)NCCC(=O)O | inactive | 
NC/C=C/C(=O)O |  | 0.12% [at 46 µM] (inactive)
CCC1(C)NC(=O)NC1=O (stereo not given) |  | 0.421% (inactive)
C[C@@H]1CN(c2c(F)c(F)c3c(=O)c(C(=O)O)cn(C4CC4)c3c2F)C[C@H](C)N1 |  | -0.816% [at 46 µM] (inactive)
COc1cc(C)ccc1C(C)C |  | -0.939% (inactive)
CO[C@@]1(NC(=O)CSCC#N)C(=O)N2C(C(=O)O)=C(CSc3nnnn3C)CS[C@@H]21 |  | -0.345% [at 46 µM] (inactive)
COc1cc(N)c(Cl)cc1C(=O)NC1CCN(Cc2ccccc2)CC1 |  | -0.139% [at 18.6 µM] (inactive)
O=C1CCC(C2CCCCC2)CC1 |  | -0.761% (inactive)
CN1CCN(C2=Nc3ccccc3Oc3ccc(Cl)cc32)CC1 |  | 0.151% [at 18.6 µM] (inactive)
CCOc1ccccc1N |  | 0.343% (inactive)
O=C(CC(=O)C(F)(F)F)c1ccccc1 |  | 0.273% [at 95.7 µM] (inactive)
C=O | inactive | 
OCCN(CCO)c1ccccc1 |  | -0.157% (inactive)
CCCCOc1cc(C(=O)NCCN(CC)CC)c2ccccc2n1 |  | -0.209% [at 18.6 µM] (inactive)
CCC/C=C/CO |  | -0.0058% (inactive)
CS(=O)(=O)c1ccc([C@@H](O)[C@@H](CF)NC(=O)C(Cl)Cl)cc1 |  | 0.0865% [at 18.6 µM] (inactive)
OCc1c2ccccc2cc2ccccc12 |  | 0.316% (inactive)
COc1cc(Cl)ccc1Cl |  | 0.243% [at 95.7 µM] (inactive)
CC(=O)Nc1ccc(C)c(Cl)c1 |  | -0.764% (inactive)

SMILES | outcome | fluorescence, % of fluorescent control
ICCc1ccccc1 |  | 0.534% (inactive)
C[C@]12C(=O)OC(=O)[C@H]1[C@H]1C=C[C@@H]2C1 |  | -0.382% (inactive)
O=C1N(c2ccccc2)c2ccccc2C1(Cc1ccncc1)Cc1ccncc1 |  | 0.114% [at 46 µM] (inactive)
CC1=CC(=O)CC(C)(C)C1=O |  | -0.428% [at 95.7 µM] (inactive)
Cc1c(N)cccc1N |  | 0.0704% [at 95.7 µM] (inactive)
C=C(C)C(=O)OCCOP(=O)(O)O |  | -0.881% [at 95.7 µM] (inactive)
CCOC(=O)CS |  | -0.008% [at 95.7 µM] (inactive)
CC(=O)N(CC(O)CN(C(C)=O)c1c(I)c(C(=O)NCC(O)CO)c(I)c(C(=O)NCC(O)CO)c1I)c1c(I)c(C(=O)NCC(O)CO)c(I)c(C(=O)NCC(O)CO)c1I (stereo not given) |  | -0.003% [at 18.6 µM] (inactive)
CCN(CC)CCNC(=O)COc1ccc(Cl)cc1 |  | -0.0839% [at 46 µM] (inactive)
O=c1oc2c(O)c(O)cc3c(=O)oc4c(O)c(O)cc1c4c23 |  | 0% [at 46 µM] (inactive)
CC(C)NCC(O)COc1ccc(CCOCC2CC2)cc1 (stereo not given) |  | -0.0878% [at 46 µM] (inactive)
O=C1Nc2ccc([N+](=O)[O-])cc2C1=O |  | -0.0275% (inactive)
FC(F)(F)c1ccccc1 |  | 0.533% (inactive)
O=C1CCN(c2ccccc2)N1 |  | -0.0377% (inactive)
CC(C)NC[C@@H](O)COc1cccc2ccccc12 |  | 0.23% [at 46 µM] (inactive)
Cc1cc2nc(N)sc2cc1C |  | -0.011% (inactive)
CCN(CCCc1ccccc1)CCCc1ccccc1 |  | -0.195% [at 18.6 µM] (inactive)
NNS(=O)(=O)c1ccc(Oc2ccc(S(=O)(=O)NN)cc2)cc1 |  | 0.0155% (inactive)
FC(F)(F)C(F)(F)C(F)(F)C(F)(F)C(F)(F)C(F)(F)C(F)(F)C(F)(F)Br |  | 0.469% [at 46 µM] (inactive)
C=CC(C)(O)CC/C=C(\C)CCC=C(C)C (stereo not given) | inactive | 
